Among the data in PubChem BioAssay AID1508600 (Functional Genomics Laboratory (NCATS/FGL), 2020) are z-score values, retold here.

Out of some 53,000 sequences screened, about 3,700 (7%) were called active. The full list was thinned out, with actives kept by preference. Values without a mark were called inactive.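 The calls were made as follows: active = gene knockdowns whose robust z-score for IL-1 alpha signal is at least 2 or at most -2, so actives lie on both sides; inactive = the rest.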

The nature of this assay: Components of the Cytosolic LPS Sensing Pathway: Gene Identification via Genome-wide siRNA Screen.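 Also: robust z of the log signal after scaling to non-targeting control siRNA wells of the plate.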 The following applies: RAW264.7 macrophages, IL-1a HTRF, actives lie on both sides, screened at 100 nM (by protocol), cells primed 5 h with Pam3CSK4 first. Summed up:
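IL-1a HTRF of supernatants after 24 hour LipidA transfection of Pam3CSK4-primed (5 hours) RAW264.7 cells, 48h post-siRNA transfection (100 nM). Scores: percent of plate negative-control median, then log-based robust z-score.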
For orientation: TR-FRET usually uses a lanthanide donor and a delayed reading to cut background.
In the case of GCACUUAUGAUGUCCUAUUTT against Sema4b, the z-score is 0.606.
As to GGUGAAGAGGAAGAUCCUGTT against Ctdnep1, the z-score is 0.421.
As to GGGUGGAGAACCAAGUUUUTT against Tmed6, the z-score was 3.21 (active).
With GGAUUGGUUCAUGACCUGATT against Trim52, the z-score is -0.814.
Regarding GGUGCAGAGCUUGAGAUGATT against Anks3, the z-score was -0.729.
As to GGGCAGUCUGAUAGAGGAUTT against Adam30, the z-score was -0.632.
For GGUAUCAACAUCACGAUUCTT against Mrgpra1, the z-score is 0.487.
On to GGAAUGACUUUUGAGACAGTT against Cyp1a1, for which the z-score was -0.732.
As to GGCCUCUCAAAAUCUUCCUTT against Galnt11, the z-score was -1.46.
Regarding GCAGGAAGCCCAGUAAAGUTT against Figla, the z-score was 0.44.
As to GCAGAGCAUGCCUUACUGUTT against Eif4ebp1, the z-score is 4.39 (active).
To GGAUCAUUUCUGGCAAGAGTT against Irf7 belongs -0.379; to CGCUGAAGUCUUUUCACAATT against Baiap2, 0.286.
Regarding GGCAAAUCAAGCAGAAAAUTT against Ncor1, the z-score was 0.739.
For the sequence GGUGAAAUCCAUUAAAGAATT against Fth1, the z-score was -2.06 (active).
In the case of GGACUUUCGAGACAAGCUGTT against Barhl1, the z-score was -1.21.
The result for GGGUAACUAUUGGACUAACTT against Gabrq reads -0.262; that for GGCUGCCUUGCUGAUUUGATT against Boc, 0.762; that for GACCACCAGAAAGUUUCACTT against Lfng, 0.339.
On to GCUCGAUAUUUUGAAGUCCTT against Cntd1, for which the z-score was 0.693.
Regarding GGUGCUGGACAAAUUGAGATT against Cgas, the z-score was -0.189.
As for GGAGCAACAACUUAAAUGUTT against Slc16a4, the z-score was 1.18.
GCUCUGUUACUAUUUGAAUTT against Cts6: the z-score is 0.137.
In the case of GCUACGGACCAUGUUCAAGTT against Nxpe4, the z-score is 2.93 (active).
For GGUCAUUCAGCUGGAAGAUTT against Zfp143, the z-score was -1.07.
To “GCGAUUAUUUCGCUUUGGATT against Pcdha12” belongs -0.502.
Consider GGCAUAGAAGAGAUGACAGTT against Fabp7, for which the z-score was -2.18 (active).
Regarding GGGUGAUAAAUGUUUGAAUTT against Vmn1r45, the z-score was 0.338.
On to CCAGACAUGAAACUUGUAUTT against Mms19, for which the z-score is -0.165.
On to GGAUGAUGAGCUGAACUUUTT against Mgrn1, for which the z-score is -0.897.
In the case of GGAACUUCAUUGAACUAUGTT against Trmt2b, the z-score was -0.363.
As for GGAAAUGUAGUGAAGGGUGTT against Ndfip2, the z-score is 2.03 (active).
The result for CGUAGCUAUUCUGGUUGUCTT against H2-Q6 reads -0.616; that for GGGCAUCUCAGAUUUAGCUTT against Cct3, -0.0572.
The result for CGACUGGAAUCUAAUAACUTT against Fgf2 reads 0.987.
Consider GGCUAUAGCAGCACAUUGGTT against Ylpm1, for which the z-score was 2.57 (active).
As for GGCCUUUGAUGACUUCAUCTT against Cacna1h, the z-score is 0.904.
Regarding GGUGUGGGAUUUCUACACUTT against Sbf1, the z-score was 0.0854.
In the case of GGCAAAGAAUGCACUUUCUTT against Elapor2, the z-score is -0.536.
Turning to GGCCCAAGAGAAUAUCCAGTT against Gm6460, the z-score was 0.281.
As to CCAUACAUCCGAGAGUUUGTT against Snrnp70, the z-score is 2.37 (active).
The result for CGGAUCCUACGGAAUUACGTT against Fpgs reads 0.99.
With GGAACUACUACUCACCUAUTT against Trhr, the z-score is -0.776.
To CCCUAGAGAUGGUGGGUCUTT against Olfr934 belongs -0.484.
For GGUAAACUUGACAAUAGGATT against Zc3h14, the z-score is -0.512.
Regarding GGUUCUGAGUAUUUAAAGCTT against Nt5dc3, the z-score is 2.21 (active).
In the case of GGAUGGUGAAAAUCUUGAGTT against Mindy1, the z-score was 1.39.
As for “CCCUACCCAGUUUCAGUUGTT against Phf12”, the z-score was 0.206.
To GGAAUACGAAGAGAUUAUATT against Zw10 belongs 0.65.
With GGACAAGUUCUGUUGGUAUTT against Zfp275, the z-score is 0.121.
On to GGCACUGUAAAUGUACUCATT against Rbak, for which the z-score is -2.54 (active).
To GGUGGUGAUAAGCUUCCUCTT against Olfr1417 belongs -1.87; to CGCACAAGUGCUUGAGUUATT against Ccdc151, 1.03; to GGGAAUGAAAUGUUCUUCGTT against Ttl, -0.121.
For the sequence GCUGGGUCCACAUGAAUCATT against Sucnr1, the z-score is 2.7 (active).
As to GGUGGAGAGUGAACAACAATT against Tpr, the z-score is -1.25.
The result for GGGUACAGACGAUGUUUGATT against Unc45b reads 0.347; that for GGCCCACAAGAAGAACAAGTT against Zfp423, 1.29.
As for GGGUAUGGCAUAAAUGUCCTT against Zpbp, the z-score was -2.75 (active).
Take GGAAUGCUUAAAGCUUUAATT against Clasp2: the z-score is 0.353.
For the sequence GGAAGACAUAAUAAUAGAGTT against Rad17, the z-score was -1.39.
Turning to GGCGUAUACCGGGAAUCCUTT against Ndrg1, the z-score was -0.505.
Regarding CCGUCGUGGGUGAUAUCAUTT against 2310022A10Rik, the z-score was -0.0389.
With GGUUUUUUGUAGCAAACAGTT against Phc2, the z-score was -2.7 (active).
Consider GGAUUAGGAAAGAGAGAACTT against 4930519G04Rik, for which the z-score was -1.43.
GGACAGAGAUCAAUAUUAATT against Rxfp3: the z-score is -0.0718.
As to GGAUCACAGAAUAGAACAATT against Hpgds, the z-score is 0.237.
As for GCGUAUAGGUGAUGUACAGTT against Smad3, the z-score was 2.28 (active).
The result for GGACUUUCUCUAGGAUCCATT against Slamf8 reads -0.705; that for GGUCACAUCGUCCUUACAGTT against Rps6ka4, -2.05 (active).
Regarding GGUCUGCUAUGAAAUUAUGTT against Tmem14c, the z-score is -0.537.
To CCUUCAUUCUCAUGUGACCTT against Psat1 belongs -1.2; to GUCACAGUACCCAAAAUGUTT against Olfr979, -2.42 (active); to CGCAAGAUACCAACACUUATT against Flad1, -0.487.
To CCAAGUCUUGUAGUGGAGUTT against Vdac3 belongs -0.269.
To “GGUCUACCUAAAACUGGAGTT against Cbln4” belongs 0.337; to UCUACAGGACUAUUAGAUUTT against Wnt6, 0.563; to CCUUUCCAAACACCUAUAATT against Sox6, -1.2.
Regarding CGUGGUCAUCUGGUAUGAGTT against Zfp653, the z-score was 2.53 (active).
On to GGAUGAGAGUCCACAGCAATT against Lpar3, for which the z-score was -1.26.
Regarding GGCUUUACGUGACAAAGAUTT against 4933430I17Rik, the z-score was 0.266.
Turning to GGACCUCAACAUCCAGAGATT against Sema6b, the z-score was -0.217.
On to GCCAAUGAAAACCUUUUGCTT against Parp9, for which the z-score is -0.736.
To GCCACCUCCUACCAAAUGUTT against Sprr4 belongs -1; to GCAAGUCCUCUACCUUCUCTT against Vmn1r210, -1.65; to GGUCCAUUACGUGCGCUUATT against Cage1, -0.00235.
As to GGCCAAGAAAAUCCUGUGGTT against Mfsd5, the z-score is -2.71 (active).
The result for GUUACACAGGAGUGUGUAATT against Rnase2a reads 0.573; that for GGAACACUGGAAAAAUGUUTT against Ldhc, 0.176; that for GGAGGUUACCUUCUACAGCTT against Cxcr2, 0.694.
The result for GGAACUCCAGCUUUUGGUCTT against Sox13 reads 2.51 (active).
To GGACAUCCAGACCAAUGUCTT against Psmd8 belongs 1.1.
For GGUUGGAUUAUUAGGAAUUTT against Dnah5, the z-score was 0.0387.
As for CCCUUUCGGGCAAUGGACUTT against Olfr986, the z-score is -0.0157.
As to GGCUACAGAAGCUACUAAATT against Akr1c6, the z-score is 1.23.
GCUGUGGUAAACUGAAACUTT against Glis2: the z-score was -1.89.
Consider GGGAACAGUAUCUGAUUCATT against Polg, for which the z-score is 2.35 (active).
GGAAAACUGCGUUUGGAAATT against Neil3: the z-score was 0.387.
For the sequence GCUAUUUCUGCCUUUAGUCTT against Scamp5, the z-score was -0.0682.
To GGAAGAUAUUGCUGUUGGATT against Mbd4 belongs 0.823.
To GCGGUUAUCUGCAUAUAGATT against Ahctf1 belongs -2.47 (active); to GCGGGUUUAUUGUCUAGAATT against Mfn2, 0.669; to GGGAGUUCCAAUCAUUCUUTT against 2200002J24Rik, 0.667.
The result for GCCGUUAGAAACAAAGUCGTT against Taf3 reads -2.48 (active); that for GGAAAGCUUGAAUGUUGAGTT against Mup3, 1.44.
With GGAGACAUGGACCAUGGCUTT against Mapt, the z-score was 0.37.
Regarding GGAUGUACAAUAAUUGGGATT against Pramel39, the z-score is 1.45.
As for GGAUUGAGAAAAUCUACAUTT against Tnfrsf8, the z-score was 0.505.
